Consider 49 compounds from PubChem BioAssay AID1508623 (National Center for Advancing Translational Sciences (NCATS), 2021).

The whole screen tested about 48,000 compounds, of which about 450 (0.94%) were called active. Entries that show only a call come without a potency. About 19% were inconclusive and are not listed. The call rests on the fitted dose curve; in most records, active means well fitted inhibition curve with a large enough effect; inconclusive means small, poorly fitted or top-dose-only effect; inactive means no such curve, though single readings can be large or run the other way. The sample as a whole holds a higher share of actives than the screen did.
Potency means the concentration at half of the fitted maximal effect.

The experiment can be described thus: Primary qHTS for Identification of Small Molecule Inhibitors of Huntingtin Promoter Activity. Further: nearly all actives have a fitted effect of over 50% in size. Conditions: HEK293 HTT promoter firefly luciferase reporter (activity 0% = vehicle and -100% = no light), 24 h; series mostly up to 57.5 µM. The source says: Assay Provider: Russell L. Margolis M.D.
Department Neurology, Johns Hopkins University School of Medicine, Baltimore, MD
Huntington's Disease (HD) is a neurodegenerative disorder caused by a CAG repeat expansion in exon 1 of huntingtin (HTT). While there are currently no disease-modifying treatments for HD, recent efforts have focused on development of nucleotide-based therapeutics to lower HTT expression. As an alternative to siRNA or oligonucleotide methods, we hypothesized that suppression of HTT expression might be accomplished by small molecules that either (1) directly decrease HTT expression by suppressing HTT promoter activity or (2) indirectly decrease HTT expression by increasing the promoter activity of HTT-AS, the gene antisense to HTT that appears to inhibit expression of HTT.
We developed and employed a high throughput screen for modifiers of HTT and HTT-AS promoter activity using luminescent reporter HEK293 cells; of the 52,041 compounds tested, we identified 898 replicable hits. We used a rigorous stepwise approach to assess compound toxicity and the capacity of the compounds to specifically lower huntingtin protein in 5 different cell lines, including HEK293 cells, HD lymphoblastoid cells, mouse primary neurons, HD iPSCs differentiated into cortical-like neurons, and HD hESCs. We found no compounds which were able to lower huntingtin without lowering cell viability in all assays, though the potential efficacy of a few compounds at non-toxic doses could not be excluded.
SEQUENCE No. (1, 2, 3, etc.); […] (e.g., Cells, Incubation, Reagent, etc.); VALUE and DESCRIPTION.
1; Reagent; 4 uL; 2,500 Hek293 luciferase reporter cells per wells
3; Compound; 23 nL; Control inhibitor / compound library
5; Reagent; 2.5 uL; Firefly Luc reagent; Dual-Glo Luciferase Reporter Assay System (Promega)
6; Time; 10 min; room temperature incubation
7; Detection; Luminescence; FLuc
NOTES (numbers refer to sequence above)
1; High-throughput screening, measuring luminescence from a Hek293 luciferase reporter, was performed in 1,536 well white-walled tissue-culture treated plates. 2,500 cells were plated in 4 µL of Opti-MEM per well using a Multidrop Combi Reagent Dispenser (ThermoFisher).
2; Assay plates were cultured for 24 hours.
3; Control inhibitor (PTC124; final concentration of 50 uM) and compound library (at final concentrations of 460 nM - 57.5 uM) were added to the assay plate using the Kalypsis Pintool Robotic System equipped with 1536 pinheads.
4; Cells were then incubated for 24 hours at 37 degrees C prior to luminescence measurements.
5; In all cases, luminescence was measured using the Dual-Glo Luciferase Reporter Assay System (Promega) following the manufacturer's instructions.
6; Room temperature incubation.
7; Luminescence signal was obtained using the PerkinElmer ViewLux plate reader. Results were normalized to vehicle control (0% activity) and zero RLU (-100% activity).
With `COc1cc(-c2noc(-c3ccc(N4CCCC4)c([N+](=O)[O-])c3)n2)cc(OC)c1OC`, the Potency entry was “inactive”.

In the case of `CCc1ccc(NC(=O)CN2CCSc3ccc(S(=O)(=O)N4CCCC4)cc32)cc1`, the Potency was 31.6 µM (active).

On to `Cc1cccc(C)c1NC(=O)c1ccc(N)cc1`, for which the Potency result was “inactive”.

As to `CCOC(=O)N1CCc2c(sc(NCc3cccc(F)c3)c2C(=O)Nc2ccccc2OCC)C1`, the Potency result is “inactive”.

Regarding `CCOc1cccc(CC(=O)N2CCc3c([nH]c4ccccc34)C2c2ccc(F)cc2)c1OCC` (centres undefined), the Potency entry was “inactive”.

On to `Cc1ccc(S(=O)(=O)n2nc(C)c(S(=O)(=O)N3CCCCCC3)c2C)cc1`, for which the Potency entry was “inactive”.

For `Cc1ccc2nc(NC(=O)c3nc(SCc4ccccc4F)ncc3Cl)sc2c1`, the Potency result is “inactive”.

For the compound `O=C(c1ccc(Cl)cc1)n1nc(-c2cccnc2)nc1NCc1ccc(F)cc1`, the Potency entry is “inactive”.

As to `CCC(Sc1nnc(-c2ccc(OC)cc2)c(-c2ccc(OC)cc2)n1)C(=O)NC1CCCCC1` (centres undefined), the Potency entry is “inactive”.

Take `Cc1ccc2c(c1)N(C(=O)Nc1ccc(Br)cc1F)CCO2`: the Potency entry is “inactive”.

On to `CCc1ccc2oc(-c3ccc(C)c(NC(=O)/C=C/c4ccco4)c3)nc2c1`, for which the Potency result is “inactive”.

Turning to `CCOc1cc(-c2nnc(SCC(=O)NC3CCCCC3)nc2-c2ccc(OC)c(OCC)c2)ccc1OC`, the Potency entry was “inactive”.

For the compound `CCN(CCCNC(=O)Cn1ncc2c([nH]c3ccccc32)c1=O)c1cccc(C)c1`, the Potency result is “inactive”.

Take `CCc1ccccc1NC(=O)c1ccc2c(c1)CCN2S(C)(=O)=O`: the Potency entry is “inactive”.

For `CCc1cccc(CC)c1NC(=O)Cn1c(=O)c(-c2cc(C)ccc2NC(C)=O)nc2ccccc21`, the Potency result is “inactive”.

`Cc1ccc(-n2ncc3c(N4CCC(C(N)=O)CC4)ncnc32)cc1`: the Potency is 0.316 µM (active).

For `O=C1NC(=O)C(=Cc2cccc(C(F)(F)F)c2)S1`, the Potency result is “inactive”.

For `COC(=O)CSc1ccc2nnc(CCNS(=O)(=O)c3ccc(C)cc3)n2n1`, the Potency entry is “inactive”.

Consider `Cc1ccc(NC(=O)C(=O)NCC(c2cccnc2)N2CCOCC2)cc1` (centres undefined), for which the Potency result was “inactive”.

`Cc1c(Cl)cccc1NC(=O)c1noc2c1CCCC2`: the Potency entry is “inactive”.

In the case of `COc1ccc(OC)c(NC(=O)CSc2nc3ccccc3nc2N2CCCCC2)c1`, the Potency result is “inactive”.

`CCNC(=O)CC1C(=O)N(c2ccc(F)cc2)C(=O)N1Cc1ccc(C)cc1` (centres undefined): the Potency result was “inactive”.

For `O=C(NCc1ccccc1)c1ccc2c(c1)nc1n2CCCCC1`, the Potency entry is “inactive”.

As for `CCOc1ccc(C2CC(=O)c3c([nH]c(C(=O)OCc4ccccc4)c3C)C2)cc1` (centres undefined), the Potency result is “inactive”.

Consider `Cc1ccccc1CS(=O)(=O)CC1Nc2ccc(C(=O)NCc3ccc(Cl)cc3)cc2NC1=O` (centres undefined), for which the Potency result was “inactive”.

In the case of `Cc1ccc(Nc2ccc3cc(S(=O)(=O)N4CCCCC4)ccc3n2)cc1F`, the Potency entry was “inactive”.

`COc1ccccc1N1CCN(C(CNC(=O)C(=O)NCc2ccc(C)cc2)c2cccnc2)CC1` (centres undefined): the Potency was 11.2 µM (active).

Regarding `Cc1ccc(NC(=O)C2CCN(S(=O)(=O)c3cc(-c4noc(C)n4)ccc3C)CC2)c(C)c1`, the Potency is 11.2 µM (active).

`CCOc1cccc2sc(N3CCN(C(=O)C4CC4)CC3)nc12`: the Potency entry is “inactive”.

Consider `CCC(=O)Nc1cccc(-c2nc3cc(C)ccc3o2)c1`, for which the Potency result is “inactive”.

Regarding `Cc1ccc(C)n1-c1nnc(N2CCC(C(=O)NCc3ccc(F)cc3)CC2)s1`, the Potency entry is “inactive”.

As to `COc1ccc(Cn2ccc3nc(C)c(C(=O)Nc4ccc(C)c(F)c4)cc3c2=O)cc1`, the Potency result is “inactive”.

Regarding `CS(=O)(=O)c1ccc(-c2nnc(NC(=O)c3ccc4c(c3)OCCO4)o2)cc1`, the Potency result was “inactive”.

Consider `O=C(NCc1cccnc1)C(=O)NCC(c1cccnc1)N1CCN(c2ccccc2)CC1` (centres undefined), for which the Potency result was “inactive”.

Regarding `CCOc1ccc2nc(N3CCC(C(=O)Nc4cc(C)ccc4C)CC3)sc2c1`, the Potency result was “inactive”.

For `CCC1CN(S(=O)(=O)c2cc(-c3cc(C)no3)ccc2C)c2cc(C)ccc2O1` (centres undefined), the Potency result is “inactive”.

Turning to `Cc1cc(C)cc(Nc2ncnc3onc(-c4ccc(F)cc4)c23)c1`, the Potency result was “inactive”.

For the compound `CCOC(=O)c1ccc(NC(=O)Cn2c(=O)cc(C)c3c(C)nn(-c4cccc(F)c4)c32)cc1`, the Potency result is “inactive”.

For the compound `COc1ccc(CCNC(=O)c2ccc3c(c2)sc2nc(-c4ccc(C)cc4)cn23)cc1OC`, the Potency entry was “inactive”.

Consider `CCCCNc1ccc(-c2nc(-c3ccncc3)no2)cc1[N+](=O)[O-]`, for which the Potency entry was “inactive”.

Take `COc1ccc(CCNS(=O)(=O)c2cc(-c3cc(C)no3)ccc2C)cc1OC`: the Potency entry is “inactive”.

In the case of `COc1cc(NS(=O)(=O)c2ccc3c(c2)OCC(C(=O)N2CCCC2)O3)cc(OC)c1` (centres undefined), the Potency was 14.1 µM (active).

Consider `O=C(Cn1cnc2c(oc3ccccc32)c1=O)Nc1ccc(OC(F)(F)F)cc1`, for which the Potency entry was “inactive”.

With `CCCn1c(NCc2ccc(N(CC)CC)cc2)nc2ccccc21`, the Potency result is “inactive”.

For `COc1ccc(CCNC(=O)c2ccc(CSCc3ccc(C)cc3)o2)cc1OC`, the Potency is 25.1 µM (active).

As for `COC(=O)c1ccccc1NC(=O)c1ccc2c(=O)n3c(nc2c1)CCCCC3`, the Potency entry was “inactive”.

Consider `Cc1ccc(CCNC(=O)c2ccc(CS(=O)(=O)Cc3cccc(C)c3)o2)cc1`, for which the Potency result was “inactive”.

In the case of `O=S(=O)(c1ccccc1)c1nc(-c2ccc(Cl)cc2Cl)oc1N1CCCCC1`, the Potency result was “inactive”.

Turning to `Cc1cc(O)c(C(c2ccccc2)N2CCN(c3ccccc3F)CC2)c(=O)n1Cc1ccco1` (centres undefined), the Potency entry is “inactive”.
